# An excerpt weighted towards active compounds, which were near 3% of everything screened.
# SENP8 block-1 – human SENP8 protease inhibitors, primary screen, biochemical, fluorescence, Nedd8 protein substrate, uHTS; inhibition, % at 20 µM; recombinant SENP8; actives 0.64% (n = 360,000); Sentrin-specific protease 8 (Homo sapiens), Q96LD8; in the data active means inhibition mostly above about 40%, no sharp cut-off; inactive means mostly below about 27%
# SENP8 block-2 – SENP8 protease inhibitors, primary screen, biochemical, luminescence; purified SENP8, Z-RLRGG-aminoluciferin cleavage; actives 1.2% (n = 330,000); inhibition, % at 10 µM; Sentrin-specific protease 8 (Homo sapiens), Q96LD8; in the data active means inhibition above about 50%
# TRAIL sens C8 – viability loss with TRAIL in NB7+C8 cells, primary screen, TRAIL sensitizer project, cell-based, ATPlite luminescence; inhibition (viability loss, TRAIL sensitization), % at 10 µM; actives 1% (n = 360,000); AID 624354, 2012;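 active means compounds causing at least 50% loss of cell viability in the single-dose screen, relative to plate controls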
# SENP7 inh – SENP7 protease inhibitors, primary screen, biochemical, luminescence, uHTS. actives 1.5% (n = 330,000). AID 434973, 2010. inhibition, % at 5 µM. recombinant SENP7, Z-RLRGG-aminoluciferin luminescence, 40 min. Sentrin-specific protease 7 (Homo sapiens), Q9BQF6;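 active means inhibition above about 50% at the single test dose, limit read from the data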
# Target sequence (Q9BQF6 706-1050 limits assumed): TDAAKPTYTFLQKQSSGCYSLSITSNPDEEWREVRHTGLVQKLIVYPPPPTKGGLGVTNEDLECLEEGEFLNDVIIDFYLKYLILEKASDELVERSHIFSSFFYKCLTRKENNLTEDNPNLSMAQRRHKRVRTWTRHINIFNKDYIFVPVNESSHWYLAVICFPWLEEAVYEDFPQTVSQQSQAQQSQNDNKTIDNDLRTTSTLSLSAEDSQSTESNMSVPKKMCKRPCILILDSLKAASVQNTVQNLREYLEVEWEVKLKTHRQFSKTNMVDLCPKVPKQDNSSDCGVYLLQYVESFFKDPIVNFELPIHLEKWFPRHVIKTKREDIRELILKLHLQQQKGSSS
# PPC-1+TRAIL kill – compounds killing PPC-1 cancer cells with TRAIL present, primary screen, TRAIL potentiator project, ATPLite luminescence, uHTS. cell killing (% activity), % at 4 µM or 5 µM. AID 1443, 2008. actives 0.41% (n = 220,000). PPC-1 cells + TRAIL, ATPLite viability luminescence;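 active means cell killing above 50% in the first pass at 4 µM, then a duplicate retest at 5 µM averaging 50% or more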
# SENP6 block – SENP6 protease inhibitors, primary screen, biochemical, luminescence, uHTS; Sentrin-specific protease 6 (Homo sapiens), Q9GZR1; Recombinant SENP6 catalytic domain, aminoluciferin luminescence; inhibition, % at 10 µM; actives 1.8% (n = 330,000); AID 2599, 2010;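 active means inhibition above about 50% at the single tested dose, limit read from the data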
# A number is an active result; . = inactive; / = no result given.
SMILES,SENP8 block-1,SENP8 block-2,TRAIL sens C8,SENP7 inh,PPC-1+TRAIL kill,SENP6 block
O=[N+]([O-])c1ccc(Sc2ccncn2)c([N+](=O)[O-])c1,.,/,53.0,/,/,/
COc1ccc(CC(C(=O)Nc2ccc(OC)cc2)c2nn[nH]n2)cc1 (stereo unspecified),.,.,.,.,/,.
COc1ccc(C(=O)NCCN(C)C)c2nc3ccccc3cc12,.,/,51,/,/,/
Nc1c2c(=O)[nH]c(O)cc2nn1-c1ccccc1,.,/,.,/,/,/
O=C(CC(Nc1ccccc1)C(=O)O)c1ccccc1 (stereo unspecified),.,54,.,.,.,79
O=C(O)c1cc(NN=Nc2ccc(Br)cc2)cc([N+](=O)[O-])c1,.,.,.,.,.,52
Cc1ccc2nc(NC(=S)NC(=O)c3ccco3)sc2c1,.,/,81.8,/,.,/
O=C1C=C(c2c(O)ccc3ccccc23)c2ccccc2C1=O,.,/,86,/,/,/
Cc1ccnc(NC(=S)NC(=O)c2cccs2)c1,.,.,89,.,61,.
CCCCCCCCCCCCCCCC[n+]1ccc(/C=N/O)cc1,.,.,.,.,70.2,.
CCCOc1ccc(/C=C2\SC(=S)N(CC3CCCO3)C2=O)cc1 (stereo unspecified),48.9,.,.,.,.,.
Cc1ccc(-c2ccc3c(c2)O[C@H](CN(C)Cc2cncnc2)[C@@H](C)CN([C@H](C)CO)S3(=O)=O)cc1,.,/,.,/,/,/
O=C1C(=Cc2ccc(F)cc2)CCc2ccccc21,.,/,80,/,/,/
CCOc1ccccc1NS(=O)(=O)c1ccc2oc(=O)ccc2c1,.,.,.,.,/,.
O=C1C=C(N2CCCCC2)c2ccccc2C1=O,.,82.6,93.8,54.6,/,93.3
Cc1cc(NC(=O)c2cncc(Br)c2)ccc1NC(=O)c1cc2ccccc2o1,.,.,59.8,.,/,.
Cc1cccc(C)c1NC(=O)CSc1nnc(-c2ccco2)c(-c2ccco2)n1,60,.,.,.,.,.
CC(=O)N(C)C1=C(O)c2ccccc2C(=O)C1=O,84.8,.,.,.,.,.
N#Cc1ccc(OCC(=O)NNC(=S)NC2CCCCC2)cc1,.,.,.,.,/,.
CN(C(=O)COC(=O)c1ccc(Cl)c(S(=O)(=O)NCc2ccccc2)c1)C1CCS(=O)(=O)C1 (stereo unspecified),.,/,.,/,/,/
Cc1ccccc1NC(=O)CC1C(=O)Nc2ccccc2N1CC(=O)N(C)C1CCS(=O)(=O)C1 (stereo unspecified),.,.,.,.,/,.
Cc1nc2ccccc2c2oc(C(=O)N3CCc4ccccc43)cc12,/,/,/,/,.,/
c1cncc(-c2nnc(-c3cccs3)o2)c1,.,.,.,.,.,.
COc1ccccc1OCC(=O)NNC(=O)C1CCN(c2ncnc3sc(C)c(C)c23)CC1,.,.,.,.,/,.
CC(OC(=O)Cn1cnc2c1c(=O)n(C)c(=O)n2C)C(=O)NC1(C#N)CCCCC1 (stereo unspecified),.,.,.,.,/,.
COc1ccc(Cl)cc1NC(=O)Cn1c(C)csc1=O,.,.,.,.,/,.
CN(C)S(=O)(=O)c1cccc(NC(=S)Nc2cccc3cnccc23)c1,.,/,.,/,.,/
Cn1cc(C(=O)NS(=O)(=O)Nc2ccc(Br)cn2)c2ccccc21,.,.,.,.,/,.
COC(=O)C12OCC34C(CC5C(C)=C(O)C(=O)CC5(C)C3C(O)C1O)OC(=O)C(OC(=O)C=C(C)C)C24 (stereo unspecified),.,/,65,/,/,/

# Assay outcomes from PubChem BioAssay.
